# FadD28 FP inh: M. tuberculosis FadD28 bisubstrate binding inhibition | FadD28 bisubstrate probe binding, fluorescence polarization | inhibition, % at 12.5 µM | actives 0.22% (n = 360,000) | AID 588549; in the data active = inhibition above about 8.5%, passing the limit was not always enough
# Rv3671c protease: inhibitors of M. tuberculosis serine protease Rv3671c; P9WHR9; inhibition, % at 5.96 µM; actives 0.048% (n = 320,000); AID 2606; in the data active = inhibition above about 38%;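 note: extracellular domain of Rv3671c used as enzyme; 0% = enzyme with DMSO and 100% = no enzyme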
# Target sequence (P9WHR9 whole entry, looked up, the tested form may be a part): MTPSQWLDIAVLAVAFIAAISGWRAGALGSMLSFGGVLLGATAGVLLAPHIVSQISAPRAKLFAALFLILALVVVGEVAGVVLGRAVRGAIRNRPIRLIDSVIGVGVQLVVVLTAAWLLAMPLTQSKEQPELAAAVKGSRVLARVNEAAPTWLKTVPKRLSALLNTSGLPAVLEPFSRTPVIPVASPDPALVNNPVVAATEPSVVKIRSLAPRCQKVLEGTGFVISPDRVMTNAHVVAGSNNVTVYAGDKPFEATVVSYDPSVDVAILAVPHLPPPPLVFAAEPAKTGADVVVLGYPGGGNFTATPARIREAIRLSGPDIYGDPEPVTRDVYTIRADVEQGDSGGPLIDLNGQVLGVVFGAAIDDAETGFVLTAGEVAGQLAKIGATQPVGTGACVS
# PrP UTR inh: inhibition of PrP 5' UTR reporter expression. actives 0.35% (n = 340,000). cell-based PrP 5' UTR mRNA reporter, plate reader. AID 488862. inhibition, % (concentration not given with the values); in the data active = inhibition above about 52%; note: 0 = median of the neutral control wells
# Vc quorum ag-1: quorum light induction in luxS cqsA deficient V. cholerae | activation, % at 18.7 µM | V. cholerae BH1578 lux reporter, luminescence, 6 h | AID 588436 | actives 0.16% (n = 350,000); in the data active = activation mostly above about 9.7%, no sharp cut-off
# Mtb UGM inh: Mtb UDP-galactopyranose mutase inhibition; P9WIQ1; purified UGM, fluorescence polarization probe displacement; actives 0.06% (n = 320,000); inhibition, % at 10 µM; AID 504406; in the data active = inhibition above about 10%, passing the limit was not always enough
# Mtb bLac sens: beta-lactam sensitization of Mtb H37Rv. M. tuberculosis H37Rv growth with meropenem, percent inhibition. inhibition, % at 25 µM. actives 0.27% (n = 330,000). AID 434955;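 note: growth measured after seven days incubation then overnight dye step; 0% = bacteria only wells and 100% = bacteria with antibiotic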
# Vc quorum ag-2: induces V. cholerae light production without autoinducers; shares compounds with Vc quorum ag-1; V. cholerae BH1578 lux reporter, luminescence, 6 h; activation, % at 50 µM; 620 tested, under 10 active; AID 602243
# * marks the source's active call; other numbers are inactive results; i = inactive; . = no result shown; + = active, no number. This is a sample that favours compounds with a hit; in the whole collection about 0.76% have one here. Unless noted, the rule behind the calls is not given here.
SMILES,FadD28 FP inh,Rv3671c protease,PrP UTR inh,Vc quorum ag-1,Mtb UGM inh,Mtb bLac sens,Vc quorum ag-2
CCCCCCCCOC(=O)C(NC(=O)CCC(=O)Nc1ccc(S(N)(=O)=O)cc1)C(O)c1ccccc1 (stereo not drawn),-1.3,-19.3,-5.7,16.7*,-0.8,-11.9,0.1
COCCCn1c(=S)[nH]c2ccc(N3CCOCC3)cc2c1=O,-2.6,3.8,-14.0,12.5,0.1,-22.1,0.1
CC(=O)C(CC(=O)N1CCCc2ccccc21)C(=O)Nc1ccc(F)cc1 (stereo not drawn),-1.2,3.6,-25.9,14.3,-0.4,-4.4,-0.1
CCOC(=O)N1CCC(NC(=O)C2CCN(C(=O)N3CC(C)Oc4ccc(C)cc43)CC2)CC1 (stereo not drawn),-1.1,-0.8,-30.7,7.6*,1.4,-5.1,1.1
COc1ccc(C(=O)NN(C)c2nc(-c3ccccc3)nnc2C(F)(F)F)cc1,2.9,-8.8,-5.6,1.0,-0.1,-8.5,.
CCC(=O)Nc1cccc(-n2nnnc2SCC(=O)NCc2ccco2)c1,0.7,-3.8,-19.6,.,-0.1,-23.3,.
O=C(c1cc2ccccc2oc1=O)N1CCOCC1,-0.4,7.6,-62.4,0.4,-0.1,-2.7,.
O=c1[nH]c2cnn(-c3ccccc3)c2c(=O)n1O,-1.0,.,50.4,-0.8,.,.,.
CCn1c(SCC(=O)OC2CCCCC2)nnc1-c1ccncc1,0.7,4.1,-14.7,16.7*,-0.2,-4.2,0.0
CCCCC(C(=O)O)C(C)CC(=O)Nc1cccc(C(=O)O)c1 (stereo not drawn),-2.4,1.2,-14.4,i,3.3,4.9,.
Cc1ccc(N(C)S(=O)(=O)c2cc(-c3cnc(C4CC4)o3)ccc2C)cc1,0.9,0.0,-1.2,-5.9,0.0,71.0,.
CC(=O)n1cc(/C=N/NC(=O)c2sc(C)nc2C)c2ccccc21,-8.8,-2.4,-17.6,-0.3,0.5,-4.0,.
CC(NC(=O)CN1CCN(c2ccccc2F)CC1)c1ccccc1 (stereo not drawn),-0.1,.,-6.9,27.3,1.2,1.1,0.9
Cc1ccccc1OCC(=O)OCC(=O)N1CCCc2ccccc21,-4.1,-7.6,-18.5,14.3,-3.3,60.1,0.3
Oc1cccc2ccc(N3CCOCC3)nc12,-4.1,1.8,-24.4,i,0.0,6.5,.
CCC(CCC(=O)Nc1cccc(C(=O)O)c1)C(=O)O (stereo not drawn),2.0,2.3,-10.7,16.7*,-0.3,3.7,0.5
O=C(CCNC(=O)c1ccc([N+](=O)[O-])cc1)Nc1ccccc1N1CCCC1,-0.1,-1.9,-23.4,-1.6,4.1,-2.0,.
COc1ccc(C(=O)COC(=O)CNC(=O)c2ccc(Cl)cc2Cl)c(OC)c1,-5.0,1.0,-12.4,1.8,0.3,5.2,0.0
O=C(Nc1nnc(-c2ccc(Br)cc2)o1)c1cccc(N2C(=O)CCC2=O)c1,-4.2,-10.3,-12.2,14.3,0.6,36.0,0.3
Cc1ccc(Cl)cc1NC(=O)C1CC(=O)Nc2ncnn21 (stereo not drawn),0.5,-5.9,-16.4,0.6,-2.0,-1.8,.
Cc1cc(C)cc(Nc2nc3c([nH]2)c(=O)n(C)c(=O)n3C)c1,1.3,3.7,4.7,-0.4,-1.3,7.3,.
COc1ccc(C(=O)N2CCC(C(=O)c3ccc(F)cc3)CC2)cc1,-2.7,5.4,-25.4,16.7*,0.7,-6.1,1.0
CS(=O)(=O)NNC(=O)c1sccc1OCc1ncc(C(F)(F)F)cc1Cl,-0.8,-2.2,-4.6,14.3,-1.2,-2.7,7.0
O=C(NCc1ccncc1)c1cc(S(=O)(=O)N2CCOCC2)c(Cl)cc1Cl,-3.0,-2.1,-6.3,-2.3,-1.6,0.9,.
COc1ccccc1NC(=O)Cc1ccc(-c2ccccc2)cc1,-4.9,-14.2,0.7,+,-3.1,12.1,i
SMILES,FadD28 FP inh,Rv3671c protease,PrP UTR inh,Vc quorum ag-1,Mtb UGM inh,Mtb bLac sens,Vc quorum ag-2
CC(=O)Nc1ccc(NC(=O)C(C)OC(=O)CCN=C2NS(=O)(=O)c3ccccc32)cc1 (stereo not drawn),0.3,-5.0,-25.3,i,3.6,-8.6,.
COc1ccc(C2CC(=O)Oc3cc(OC)c(OC)c(OC)c32)cc1 (stereo not drawn),0.3,.,-10.9,i,.,.,.
Cc1ccc(Oc2ccc(S(=O)(=O)N3CCOCC3)cc2C(N)=O)c(-n2nc3ccccc3n2)c1,-4.6,0.0,-8.5,25.0*,-3.6,-5.7,0.9
COC(=O)c1c(-c2ccccc2)c[nH]c1C,-0.7,2.8,-56.5,i,-0.1,1.1,.
O=C(CCS(=O)(=O)Cc1ccccc1)N1CCN(c2ccccc2)CC1,-0.2,-7.5,-4.8,-0.2,2.6,-6.5,.
COc1ccc(Cl)cc1S(=O)(=O)NC(C)C(=O)NCCCn1ccnc1 (stereo not drawn),-0.2,6.8,-25.3,14.3,0.1,-3.9,0.4
Cc1cccc(-c2noc(CN(C(=O)C34CC5CC(CC(C5)C3)C4)C(C)C)n2)c1,-4.4,4.2,-44.2,17.9*,-1.1,-10.4,0.3
Cc1ccc(C)c(N(C(=O)Cn2nnc(-c3cccs3)n2)C(C(=O)NC2CC2)c2ccc(C)o2)c1 (stereo not drawn),-1.5,1.4,-1.2,828.6*,0.3,-1.9,2.2
N#Cc1ccccc1NC(=O)CNc1ccccc1N1CCCCC1,-0.5,2.6,-14.3,160.2*,0.6,6.7,255.1
Cc1sc(N)nc1-c1ccc(Oc2ccccc2)cc1,-1.3,8.8,-51.6,45.8*,-0.8,2.1,65.7
Cc1cnc(C(=O)OCC(=O)Nc2ccc(C)c(S(=O)(=O)N3CCCCC3)c2)cn1,-1.8,-6.0,-6.2,-0.2,3.0,-0.5,.
O=C(CSc1nc(=O)n(CCN2CCOCC2)c2c1CCCC2)Nc1ccccc1Cl,-1.5,.,.,-0.5,.,.,.
CCN1CCN(C(CNS(=O)(=O)c2ccc(Cl)cc2)c2cccnc2)CC1 (stereo not drawn),-2.3,2.4,-10.5,-1.1,2.9,-8.9,.
CCN=c1scc(-c2ccc(F)cc2)n1/N=C/c1ccccn1,-0.4,4.5,-62.5,-1.6,0.0,18.3,.
O=S(=O)(Nc1ncnc2sc3c(c12)CCC3)c1ccc(Cl)s1,1.7,-2.6,-1.2,5.0,3.2,44.3,.
CCn1cc(C(=O)Nc2ccccc2)c(=O)c2ccc(C)nc21,.,1.3,.,.,-0.6,11.3,.
CCC(=O)NC(=S)Nc1ccc(NC(=O)c2cc3ccccc3o2)c(OC)c1,-2.1,-7.1,-28.2,i,-0.2,-6.1,.
CCOc1ccccc1N(CC(=O)Nc1ccc2c(c1)OCCO2)S(C)(=O)=O,0.3,1.1,-3.2,21.3,-0.8,4.9,-0.1
CCOc1ccc(/C(O)=C2/C(=O)C(=O)N(CCOCCO)C2c2ccccn2)cc1 (stereo not drawn),0.1,9.8,-10.5,14.3,0.6,12.5,0.2
Cc1cccc(NC(=O)CSc2nc(=O)n(CCN3CCOCC3)c3c2CCCC3)c1C,-0.6,0.8,2.7,1.8,-1.1,-3.3,0.2
CCCS(=O)(=O)N1CCCC(C(=O)NCc2ccc(C)cc2)C1 (stereo not drawn),-2.1,5.1,-0.9,12.5,0.9,-12.1,0.0

# Screens as filed in PubChem.
